What follows are compounds tested on HCC1569 (assay: cell number relative to DMSO (% of DMSO); higher = more cells (less growth inhibition / toxicity)). Settings: concentration: 10 µM; 24 h.
In short: (§1)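 HCC1569 and TDF cells were seeded at 800 per well in 384-well plates in RPMI with 10% FBS and treated with compounds at 10 µM for 24 h at 37 °C, in triplicate. After fixation in 3.7% formaldehyde, cells were stained with a rabbit anti-H1.0 antibody, an AlexaFluor 647 secondary and DAPI, and six fields per well were imaged at ×10. H1.0 nuclear intensity or cell number is given as percent of the plate control, using the median of replicates, with HCC1569 values smoothed for positional effects.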
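Note: TDF denotes transformed human dermal fibroblasts of mesenchymal origin.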

Point of comparison: `COc1ccc(-n2nc(C(F)(F)F)cc2-c2ccc(Cl)cc2)cc1`, cell number 104. Against it:
- CC1CC(C)C(=O)C(C(O)CC2CC(=O)NC(=O)C2)C1 (stereo not given) [Cycloheximide] — lower, 64.3
- CN(C)Cc1c[nH]c2ccccc12 [Gramine] — lower, 96.9
- CN1CC[C@@]2(C)c3cc(OC(=O)Nc4ccccc4)ccc3N(C)[C@@H]12 — lower, 103
- O=P([O-])(O)C(Cl)(Cl)P(=O)([O-])O.[Na+].[Na+] [Clodronic acid] — lower, 101
- CN(C)C(=O)Oc1cccc([N+](C)(C)C)c1.COS(=O)(=O)[O-] — higher, 109

The compounds below were run on TDF in the same assay as above. Settings: concentration: 10 µM; 24 h.
In short: as §1

Point of comparison: `COc1ccc2c(c1OC)C(=O)OC2C1c2cc3c(cc2CCN1C)OCO3` (stereo not given), cell number 97.5. Against it:
- COc1ccc2c(c1)=NC1=C(C)NCCC=21 [Harmaline] — higher, 103
- COc1ccc2c(c1)C13CCCCC1C(C2)N(C)CC3 (stereo not given) [Dextromethorphan] — higher, 103
- C=CCN1CCC23c4c5ccc(O)c4OC2C(=NNC(=O)c2ccccc2)CCC3(O)C1C5 (stereo not given) [Naloxone benzoylhydrazone] — higher, 118
- CN1C2CCC1CC(OC(c1ccccc1)c1ccccc1N)C2 (stereo not given) [Aminobenztropine] — higher, 97.9
- CC1OC(=O)C(C(C)C)NC(=O)C(C(C)C)OC(=O)C(C(C)C)NC(=O)C(C)OC(=O)C(C(C)C)NC(=O)C(C(C)C)OC(=O)C(C(C)C)NC(=O)C(C)OC(=O)C(C(C)C)NC(=O)C(C(C)C)OC(=O)C(C(C)C)NC1=O (stereo not given) [Valinomycin] — lower, 56.8
- CCCN(CCC)C(=O)Cc1c(-c2ccc(Cl)cc2)nc2c(Cl)cc(Cl)cn12 — higher, 105
- C[N+](C)(C)CC#CCOC(=O)Nc1cccc(Cl)c1.[Cl-] — higher, 99.2
- [Cl-].c1ccc2c(c1)[I+]c1ccccc1-2 [Diphenyleneiodonium chloride] — lower, 34
- Br.CN1C2CC(OC(=O)C(CO)c3ccccc3)CC1C(O)C2 (stereo not given) [Anisodamine] — higher, 102
- CC=C(C)C(=O)OC1C(C)=C2C(C1OC(=O)CCCCCCC)C(C)(OC(C)=O)CC(OC(=O)CCC)C1(O)C2OC(=O)C1(C)O (stereo not given) [Thapsigargin] — lower, 44.2
- CCC1CN2CCc3cc(OC)c(OC)cc3C2CC1CC1NCCc2cc(OC)c(OC)cc21.Cl.Cl (stereo not given) [Emetine dihydrochloride hydrate] — lower, 20.6
- O=C1NC(=O)c2c1c1c3ccccc3[nH]c1c1[nH]c3ccccc3c21 — higher, 126
- O=C1CCCN1CC#CCN1CCCC1 [Oxotremorine] — higher, 109
- CN1C2CC(=O)CC1C(O)C2 (stereo not given) [6-Hydroxytropinone] — higher, 111
- COC1=C(OC)C(=O)C(=C2C(C)=C(C(=O)O)NC(c3ccc4c(n3)C(=O)C(N)=C(OC)C4=O)=C2N)C=C1 [Streptonigrin] — lower, 5.53
- Cl.Cl.c1ccc(CCCN2CCN(CCOC(c3ccccc3)c3ccccc3)CC2)cc1 — lower, 91.5
- CCCN(CCC)C1CCc2ccc(O)cc2C1 (racemic) — higher, 111
- CC1=C(O)C(=O)C2OC2C1=O (single isomer, unassigned; (-)) — higher, 98.1
- O=C(NCCN1CCC2(CC1)C(=O)NCN2c1cccc(F)c1)c1ccc(F)c(F)c1 — lower, 92.3
- CCN(CC)C(=O)NC1CC2c3cccc4[nH]cc(c34)CC2N(C)C1 (stereo not drawn) [R(+)-Terguride] — higher, 110
- CC(=O)OC1C(=O)C2(C)C(O)CC3OCC3(OC(C)=O)C2C(OC(=O)c2ccccc2)C2(O)CC(O)C(C)=C1C2(C)C (stereo not given) [Baccatin III] — higher, 112
- Cl.NCCc1c[nH]c2ccccc12 [Tryptamine hydrochloride] — higher, 98.5
- Cl.Clc1ccc(N2CCN(Cc3c[nH]c4ncccc34)CC2)cc1 [L-745,870 hydrochloride] — lower, 90.2
- CC(C)C1(NC(=O)C2CC3c4cccc5[nH]cc(c45)CC3N(C)C2)OC2(O)C3CCCN3C(=O)C(Cc3ccccc3)N2C1=O (stereo not given) [Dihydroergocristine] — higher, 100
- CS(=N)(=O)CCC(N)C(=O)O [L-Methionine sulfoximine] — lower, 94
- CCCN1CCCC(c2cccc(O)c2)C1.Cl (stereo not drawn) [S(-)-3PPP hydrochloride] — higher, 110
- Cl.NN=C(N)N [Aminoguanidine hydrochloride] — higher, 109
- CC1=C(O)C(=O)C=C2C1=CC=C1C2(C)CCC2(C)C3CC(C)(C(=O)O)CCC3(C)CCC12C (stereo not given) [Celastrol] — lower, 64
- CS(=O)(=O)O.O.Oc1ccc2c3c1OC1c4oc5ccccc5c4CC4(O)C(C2)N(CC2CC2)CCC314 (stereo not given) [Naltriben methanesulfonate hydrate] — higher, 101
- CCCCCC=CCC=CCCCCCCCC(=O)NCCO [Anandamide (18:2,n-6)] — higher, 108
- Cl.Oc1ccc2c3c1OC1C(O)CCC4(O)C(C2)N(CC2CCC2)CCC314 (stereo not given) [Nalbuphine hydrochloride] — higher, 104
- CC(=O)NC1CN2CCC(O)C2C(O)C1O (stereo not given) [6-Acetamido-6-deoxy-castanospermine] — higher, 103
- CC1CC(C)C(=O)C(C(O)CC2CC(=O)NC(=O)C2)C1 (stereo not given) [Cycloheximide] — lower, 41.7
- COc1ccc(-n2nc(C(F)(F)F)cc2-c2ccc(Cl)cc2)cc1 — higher, 106
- CN(C)Cc1c[nH]c2ccccc12 [Gramine] — higher, 99.3
- CN1CC[C@@]2(C)c3cc(OC(=O)Nc4ccccc4)ccc3N(C)[C@@H]12 — lower, 90.6
- O=P([O-])(O)C(Cl)(Cl)P(=O)([O-])O.[Na+].[Na+] [Clodronic acid] — higher, 101
- CN(C)C(=O)Oc1cccc([N+](C)(C)C)c1.COS(=O)(=O)[O-] — higher, 103

Reference: the supplement of paper PMC7156485
